The whole screen tested about 330,000 compounds, of which about 4,900 (1.5%) were called active. What follows is part of a selection rich in actives, with near analogues and random picks from the rest. Values without a mark were called inactive.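 How the source made its calls: active means inhibition above about 50% at the single test dose (limit read from the data); inactive means the rest.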 Non-standard residues stand in square brackets, D forms with d. Residues, ends and D or L forms follow the SMILES beside them. ξ: configuration not given here. *: point of attachment. Cbz = O=C(OCc1ccccc1)*; ξL = CC(C)CC(N)C(=O)O; ξP = O=C(O)C1CCCN1

The target of the assay is Sentrin-specific protease 7 (Homo sapiens) (UniProt Q9BQF6). As to the kind of experiment: SENP7 protease inhibitors, primary screen, biochemical, luminescence, uHTS (AID 434973).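 Further: plate controls were DMSO with enzyme for no effect and no enzyme buffer wells for full effect.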 The settings on record: recombinant SENP7, Z-RLRGG-aminoluciferin luminescence, 40 min; at 5 µM; hits give high values.
Take `CC(C)CC(NC(=O)C1CCCN1C(=O)[C@@H](C)NC(=O)OCc1ccccc1)C(=O)NCC(N)=O` (stereo not given in full) (Cbz-[dA][ξP][ξL]G-NH2): the inhibition was 8.74%. The result for `O=C(Cn1c(COc2ccccc2)nc2ccccc21)Nc1cc(Cl)c(Cl)cc1Cl` reads -0.0494%; that for `CCOC(=O)C(NC(=O)CC(C)C)(Nc1sc2c(c1C(N)=O)CCCC2)C(F)(F)F` (stereo not given), -5.57%. `CCN(C(=O)COC(=O)c1c(C)nn(-c2ccccc2)c1Cl)c1c(N)n(Cc2ccccc2)c(=O)[nH]c1=O`: the inhibition is 2.84%. The result for `COC(CNC(=O)c1ccc2c(c1)ncn2-c1cc(C)cc(C)c1)OC` reads -3.05%; that for `Cc1ccsc1C(=O)OCC(=O)c1cc(C)n(CC2CCCO2)c1C` (stereo not given), 94.5% (active). On to `O=C(Nc1ccccc1)c1ccc(NC(=O)c2cccs2)cc1`, for which the inhibition was 67.8% (active).

Consider `NC(=O)CSc1nnc(NC(=O)c2ccc3ccccc3c2)s1`, for which the inhibition was -4.32%. Consider `O=C(N/N=C/c1ccc2c(c1)OCO2)C(=O)N1CCCC1`, for which the inhibition was 4%.

For the compound `CCCc1ccc(OCCNC(=O)c2ccccc2Br)cc1`, the inhibition was -1.05%. Consider `CC(C)CCN1NC2(CCC(C)CC2)NC1=S` (stereo not given), for which the inhibition is -7.22%.

In the case of `COc1ccc(C(=O)Nc2nc(-c3ccc(OC)cc3)c(-c3ccc([N+](=O)[O-])cc3)s2)cc1`, the inhibition was -0.702%. Then `O=[N+]([O-])c1ccccc1N/N=C1\CCc2ccccc21`, with 54% (active); and `NC(=O)Cc1nc2scc(-c3ccc(Cl)cc3)c2c(=O)[nH]1`, with -2.34%. `O=C(Nc1ccccc1Cl)c1ccc2nsnc2c1`: the inhibition is 50.7% (active).

For `CCC(C)C(N=C1NS(=O)(=O)c2ccccc21)C(=O)N1CCC(C)CC1` (stereo not given), the inhibition was 2.08%. Consider `CC(C)Sc1ncnc2c1cnn2-c1ccccc1`, for which the inhibition was 45.7%. For `Nc1ccc2nn(-c3ccc(Cl)cc3)nc2c1`, the inhibition was 57.3% (active). As to `COc1ccccc1OCc1ccc(C(=O)NC(C)c2ccccc2)o1` (stereo not given), the inhibition was -1.75%. Take `Cc1cc(C(=O)Nc2nnc(C3CC3)s2)c(C)s1`: the inhibition was 77% (active).

As for `CC(=O)N1CCN(S(=O)(=O)c2ccc(C)c([N+](=O)[O-])c2)C1C(C)C` (stereo not given), the inhibition was 2.77%. As to `COc1cc(/C=C(\C#N)c2nc3ccccc3[nH]2)ccc1O`, the inhibition was 93.7% (active). For the compound `Cc1nc(-c2ccc([N+](=O)[O-])cc2)c(-c2ccccc2)o1`, the inhibition was -7.84%.

As to `COC(=O)c1ccc(NCC(=O)N2CCCCCC2)cc1`, the inhibition was -4.94%.

In the case of `CC(C)C(=O)Nc1cccc(C(=O)Nc2ccc3c(c2)OCO3)c1`, the inhibition is 34.3%. Take `O=C(Nc1nc2ccc([N+](=O)[O-])cc2s1)c1ccncc1`: the inhibition is 85.8% (active). For the compound `CC(NC(=O)COC(=O)c1ccc2ccccc2n1)c1ccccc1` (stereo not given), the inhibition is -1.7%. For `COc1ccc(N2CC(C(=O)NCCN3C(=O)S/C(=C\c4cccnc4)C3=O)CC2=O)c(OC)c1` (stereo not given), the inhibition is -2.06%.

Take `O=C(CSc1nnc(COc2ccc(Cl)cc2)n1Cc1ccco1)N1CCNC1=O`: the inhibition is -0.0156%. The result for `Cc1cc(C)nc(-n2ncc3c2CC(c2ccc(C(C)C)cc2)CC3=O)n1` (stereo not given) reads 9.11%.

With `Cc1ccsc1C(=O)N/N=C/c1ccc([N+](=O)[O-])cc1`, the inhibition was 80.9% (active). Consider `COc1ccc(C(=O)O/N=C(\N)c2ccccn2)cc1[N+](=O)[O-]`, for which the inhibition is 10.4%. The result for `O=C(CC1OC(=O)c2ccccc21)NC1CCCCC1` (stereo not given) reads 1.77%; that for `COc1cc2ccccc2cc1C(=O)Nc1nc(C)c(C(C)=O)s1`, -4.32%; that for `O=C1CN(C(=O)c2ccccc2F)C(c2ccc(F)cc2)c2cc(F)ccc2N1` (stereo not given), -0.54%. As for `O=C1COc2ccc(C(=O)COC(=O)CCOc3ccccc3)cc2N1`, the inhibition is 7.4%.

On to `CCN1C(=O)c2cccc3c(S(=O)(=O)Nc4ccccc4O)ccc1c23`, for which the inhibition is 11.4%. Consider `O=C(CCn1ccc([N+](=O)[O-])n1)Nc1nccs1`, for which the inhibition is 0.106%. `CCOC(=O)CSc1nnc(NC(=O)C2CC(=O)N(c3ccc(F)cc3)C2)s1` (stereo not given): the inhibition is -6.57%. Regarding `COc1ccc([N+](=O)[O-])cc1-c1nc2ccccc2nc1-c1ccccc1`, the inhibition is -0.763%. On to `COCCNc1cc(-c2ccccc2)nc2cc(-c3cccc(F)c3)nn12`, for which the inhibition was -7.71%. For `COc1ccc(OC)c2[nH]c(=O)c(CCNC(=O)C(=O)c3c[nH]c4ccccc34)cc12`, the inhibition was 4.26%. In the case of `Cc1ccc2nc(N3CCN(C(=O)c4ccco4)CC3)sc2c1`, the inhibition was -7.97%. As for `O=C(COC(=O)c1ccncc1)Nc1ccc2c(c1)OCO2`, the inhibition was -10.3%. The result for `CCC(=NC1CC(C)(C)NC(C)(C)C1)C1=C(O)CC(C)(C)CC1=O` reads -2.04%; that for `Cc1ccccc1CSc1nnc(CCCCCNC(=O)OC(C)(C)C)o1`, 8.18%.

Take `CCCS(=O)(=O)N1CCC(C(=O)NCCCN(C)Cc2ccccc2)CC1`: the inhibition is -8.04%.

In the case of `Cn1c(=O)c2c(ncn2CC(=O)N/N=C/c2cn[nH]c2-c2ccc(F)cc2)n(C)c1=O`, the inhibition was 1.2%. With `Cc1c(Cl)cccc1NC(=O)Nc1ccc(C(=O)N2CCCC2)cc1`, the inhibition is 57% (active).

For `O=C1/C(=C/c2cccs2)SC(=S)N1C1CCS(=O)(=O)C1` (stereo not given), the inhibition was 0.763%.

As to `COc1ccc(/C=C2/S/C(=N/N=C3\CC4CCC3(C)C4(C)C)NC2=O)cc1` (stereo not given), the inhibition was -4.16%. With `Cc1nc2ccccc2nc1N/N=C/c1ccc(O)cc1O`, the inhibition was 7.72%. For the compound `O=C(O)Cc1ccc(NC(=O)Nc2cccc3ccccc23)cc1`, the inhibition is 18.4%. On to `O=C(c1ccc(CS(=O)(=O)c2ccccc2)o1)N1CCN(c2ccccc2)CC1`, for which the inhibition is -0.219%. In the case of `CC(C)n1c(COc2ccccc2)nc2ccccc21`, the inhibition was 15%. On to `COc1ccc(S(=O)(=O)N2CCOC2CNC(=O)C(=O)NCc2ccc(F)cc2)cc1` (stereo not given), for which the inhibition was 2.2%.

`Cc1c(NC(=S)NC(=O)CCc2ccccc2)c(=O)n(-c2ccccc2)n1C`: the inhibition is -7.18%. For `COc1cc(/C=C(\C#N)c2nc3c(s2)CC(C)CC3)ccc1O` (stereo not given), the inhibition was 2.43%. With `C=CCN(C(=O)Nc1ccc2c(c1)nc(C)n2C)c1ccccc1`, the inhibition was 5.72%. The result for `O=C(O)c1ccc(S(=O)(=O)N2CCOCC2)o1` reads -7.75%; that for `Cc1ccc(CNC(=O)Cn2cnc3c(NCc4ccccc4)ncnc32)o1`, -4.15%; that for `Cc1cc2nc(-c3ccc(NC(=O)c4cccnc4)cc3)oc2cc1C`, -3.95%. For the compound `C=CCNC(=O)c1cc(-c2ccccc2O)on1`, the inhibition was -13.1%. Consider `COc1ccc(C(=O)Nc2ccccc2C(=O)N/N=C/c2ccc(O)c(OC)c2)cc1`, for which the inhibition is 101% (active). The result for `Cn1c(-c2ccco2)nc2cc3ccccc3cc21` reads 98.5% (active). Regarding `CN(C)C(=O)Cn1c(=O)n(S(=O)(=O)c2ccccc2)c2ccccc21`, the inhibition was 2.64%. Regarding `CCCc1cc(C(=O)Nc2ccc(C(=O)OC)cc2)cs1`, the inhibition was -0.862%. `CCc1ccc(NC(=O)CN2C(=O)COc3ccc(S(=O)(=O)N4CCCC4)cc32)cc1`: the inhibition was 2.36%. Then `N/C(=N\OC(=O)c1cc(-c2ccccc2)nc2ccccc12)c1ccncc1`, with -11.9%; and `CCC(=O)NC(Nc1cc(C)ccn1)(C(F)(F)F)C(F)(F)F`, with 98.5% (active). As to `C/C(=N\NC(=O)c1ccc(C)cc1)C1C(=O)c2ccccc2C1=O`, the inhibition is 77.1% (active).

Consider `CCOC(=O)c1cnc2sccn2c1=O`, for which the inhibition was 0.0796%. Then `O=C(COC(=O)c1ccncc1)c1ccccc1`, with -15%; and `NC(=O)c1ccc(Nc2ccc3nonc3c2[N+](=O)[O-])cc1`, with -0.507%. Take `Cc1nn(-c2ccccc2)c2c1c(C)c(CCC(=O)NCC1CCCO1)c(=O)n2C` (stereo not given): the inhibition was -0.922%. `O=C(CN1C(=O)c2ccc([N+](=O)[O-])cc2C1=O)Nc1nnc(C2CC2)s1`: the inhibition was -1.7%. The result for `O=C(NCc1ccccn1)c1c(O)c2c([nH]c1=O)CCCC2` reads 53.8% (active); that for `C=CCn1c(SCC(=O)c2c(N)n(C)c(=O)n(C)c2=O)nc2sc(CC)cc2c1=O`, -1.46%. Regarding `COC(=O)c1ccc(/C=C/c2c(-c3ccc(OC)cc3)sc3ccccc23)cc1`, the inhibition is 3.42%. The result for `CCCC(=O)N(CCN1CCOCC1)c1nc2ccc(OCC)cc2s1` reads 28.1%; that for `CCSc1nc2c(c(=O)[nH]1)C(c1cccnc1)C(C(=O)OC(C)C)=C(C)N2` (stereo not given), 11%.

Take `COc1ccc(OCC(=O)Nc2ccc(NC(=O)c3ccco3)c(C)c2)cc1`: the inhibition was -4.14%. Regarding `O=C(CN1CCOC1=O)N1CCCC(Nc2ccc(F)c(F)c2)C1` (stereo not given), the inhibition was 1.33%. The result for `CCn1nccc1C(=O)Nc1ccc(Cl)c(Cl)c1` reads 63.8% (active). For the compound `CCOC(=O)N1CCC(NC(=O)c2cnn3ccccc23)CC1`, the inhibition was -0.379%.

For the compound `CCCCNC(=O)OC(C)CNC(=O)OC` (stereo not given), the inhibition is -1.91%. Regarding `CCCCSCCCNC(=O)C1CCC(CNS(=O)(=O)c2ccc(NC(C)=O)cc2)CC1` (stereo not given), the inhibition was -1.73%. Regarding `C=CCSc1nnc(NC(=O)c2ccc(NC(C)=O)cc2)s1`, the inhibition was 4.95%. For `O=[N+]([O-])c1cc(C(F)(F)F)ccc1NN=C1CCCC1`, the inhibition is 5.78%. With `O=C(O[C@H]1[C@H](Cc2ccccc2)NS(=O)(=O)[C@H]2C[C@@H]3C=C[C@]12O3)c1ccc([N+](=O)[O-])cc1`, the inhibition was 7.73%.

The values above are taken from PubChem BioAssay AID434973 (Sanford-Burnham Center for Chemical Genomics, 2010).
